Measured values published in PubChem BioAssay AID485346 (Sanford-Burnham Center for Chemical Genomics, 2010).
Screen size: about 330,000 compounds; about 10,000 (3%) were called active.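 The calls were made as follows: active = inhibition of at least 50% at 8 µM in the primary screen; inactive = the rest.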 The full list was thinned out, with actives kept by preference.

Molecular target: Protein Mdm4 (Homo sapiens) + E3 ubiquitin-protein ligase Mdm2 (Homo sapiens) (UniProt O15151+Q00987)
Assay: disruptors of Mdm2/MdmX RING complex – cell-based, luminescence, split luciferase, SaOS-2, uHTS, primary screen (AID 485346)
Conditions: SaOS-2 split-luciferase Mdm2/MdmX complementation, at 8 µM, stronger effect = higher value

Sequence of Protein Mdm4 (Homo sapiens) + E3 ubiquitin-protein ligase Mdm2 (Homo sapiens) (O15151 whole entry, looked up): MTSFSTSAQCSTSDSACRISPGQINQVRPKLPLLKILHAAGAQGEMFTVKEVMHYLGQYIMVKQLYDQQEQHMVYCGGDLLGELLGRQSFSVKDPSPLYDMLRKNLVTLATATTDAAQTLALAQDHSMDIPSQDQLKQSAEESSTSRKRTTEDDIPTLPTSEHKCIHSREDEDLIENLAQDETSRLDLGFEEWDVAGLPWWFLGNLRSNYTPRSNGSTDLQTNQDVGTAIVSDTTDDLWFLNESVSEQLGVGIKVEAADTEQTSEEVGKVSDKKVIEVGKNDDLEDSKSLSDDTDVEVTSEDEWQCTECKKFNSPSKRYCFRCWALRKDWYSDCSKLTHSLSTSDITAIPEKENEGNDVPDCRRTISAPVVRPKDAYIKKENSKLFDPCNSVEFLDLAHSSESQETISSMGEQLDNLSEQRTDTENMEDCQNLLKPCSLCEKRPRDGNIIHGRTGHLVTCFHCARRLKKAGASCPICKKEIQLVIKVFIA
Sequence of Protein Mdm4 (Homo sapiens) + E3 ubiquitin-protein ligase Mdm2 (Homo sapiens) (Q00987 whole entry, looked up): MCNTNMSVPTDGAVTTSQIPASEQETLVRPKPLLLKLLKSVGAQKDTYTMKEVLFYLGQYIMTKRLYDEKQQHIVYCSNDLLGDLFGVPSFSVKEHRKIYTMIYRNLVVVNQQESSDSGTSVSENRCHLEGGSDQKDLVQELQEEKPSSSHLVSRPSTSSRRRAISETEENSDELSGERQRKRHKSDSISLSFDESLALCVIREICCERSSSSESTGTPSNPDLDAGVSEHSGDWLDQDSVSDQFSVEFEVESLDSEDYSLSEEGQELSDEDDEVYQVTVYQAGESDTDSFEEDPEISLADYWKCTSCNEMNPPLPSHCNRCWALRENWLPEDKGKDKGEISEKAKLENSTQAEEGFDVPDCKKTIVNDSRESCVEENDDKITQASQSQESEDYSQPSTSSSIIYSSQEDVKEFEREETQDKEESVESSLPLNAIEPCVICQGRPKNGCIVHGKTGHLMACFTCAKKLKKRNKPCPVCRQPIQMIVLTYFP

SMILES	inhibition
CC(C(=O)Nc1ccc(F)c(F)c1F)N1CCCCCC1 (stereo not given)	24.1% (inactive)
Cc1ccc(CNC(=O)c2c(-c3ccccc3)noc2C)cc1	-12.1% (inactive)
Cc1ccccc1NC(=O)CSc1nc2ccc(Nc3nc(N4CCOCC4)nc(N4CCOCC4)n3)cc2s1	80.5% (active)
Cc1ccc(-c2csc(-c3cc(C)on3)n2)cc1	-47.3% (inactive)
C[C@H](NC(=O)OC(C)(C)C)c1nnc(SCC(=O)Nc2ccc(Br)cc2)o1	18.7% (inactive)
COc1ccc(C(C)=O)cc1CSc1nc2nc(C)cc(C)n2n1	-8.43% (inactive)
CC(=O)Nc1ccc(NC(=O)COC(=O)c2ccccc2C(=O)c2ccccc2)cc1	2.79% (inactive)
COc1cc(OC)c(/C=N/NC(=O)c2ccc([N+](=O)[O-])cc2)cc1Br	46.6% (inactive)
Nn1cnnc1N/N=C/c1cc([N+](=O)[O-])c(Cl)cc1Cl	-3.78% (inactive)
CC(Oc1ccc2c(-c3ccccc3)cc(=O)oc2c1)C(=O)NC(Cc1c[nH]c2ccccc12)C(=O)O (stereo not given)	15.6% (inactive)
CCO[C@H]1OC(C(=O)O)=C[C@@H](C2CCCCC2)[C@@H]1CCCO	-5.58% (inactive)
CN1CCN(S(=O)(=O)c2ccc(N3CCN(c4ccccc4O)CC3)c([N+](=O)[O-])c2)CC1	2.63% (inactive)
O=C(NNC(=O)C(O)c1ccccc1)NC1CCCCC1 (stereo not given)	16.7% (inactive)
CCOc1ccccc1C1C(C(=O)OC)=CN(C)C=C1C(=O)OC	8.07% (inactive)
O=C(CCNC(=O)c1ccc(Cl)cc1)NC1CCCc2ccccc21 (stereo not given)	82.7% (active)
Cc1ccc(-c2nnn(CC(=O)N(Cc3ccco3)C(C(=O)NC(C)(C)C)c3ccncc3)n2)o1 (stereo not given)	-5.12% (inactive)
COc1cc(OC)cc(C(=O)NC(=S)N2CCN(c3ccc(C(F)(F)F)cc3[N+](=O)[O-])CC2)c1	17.3% (inactive)
Cc1ccc(NC(=O)c2cccc(S(=O)(=O)N3CCCc4ccccc43)c2)nc1	2.43% (inactive)
C=CCN(CC=C)S(=O)(=O)c1ccc(C(=O)Nc2nc3c(s2)CCc2ccccc2-3)cc1	58.5% (active)
COc1ccc(-c2nnc(SC(C)C(=O)NC3CC3)o2)cc1 (stereo not given)	19.9% (inactive)
CC1CCN(C(=O)/C(=C\c2ccccc2F)NC(=O)c2ccccc2)CC1	8.33% (inactive)
COc1ccc(CN2[C@@H](CC(=O)O)c3cc(F)ccc3S2(=O)=O)cc1	-1.99% (inactive)
O=c1c(-c2cccc(Cl)c2)c[nH]n1-c1ccccc1	-13.8% (inactive)

SMILES	inhibition
OCCNc1nc(Nc2ccc(Cl)c(Cl)c2)nc2ccccc12	80.6% (active)
Cc1ccccc1C(=O)N1CCN(c2ccc(NC(=O)c3cccs3)cc2)CC1	53.9% (active)
COc1ccccc1N1CCN(C(=O)c2c(-c3c(Cl)cccc3Cl)noc2C)CC1	15.5% (inactive)
CC(C)(C)C(=O)NC(NC(=S)Nc1ccc(S(N)(=O)=O)cc1)C(Cl)(Cl)Cl (stereo not given)	18.8% (inactive)
Cc1ccc(-n2cnc3ncnc(-c4ccccc4)c32)cc1	6.32% (inactive)
CCCCn1c(N)c(N(CCOC)C(=O)c2cccc(OCc3ccccc3)c2)c(=O)[nH]c1=O	-6.7% (inactive)
COc1cccc(NC(=O)COC(=O)c2ccc3ccccc3n2)c1	-8.32% (inactive)
O=C(CN(c1cccc(Cl)c1)S(=O)(=O)c1ccccc1)NN=C1CCCC1	-14% (inactive)
O=C(c1ccc(Cl)cc1)N1N=C(c2ccccn2)CC1(O)C(F)(F)F (stereo not given)	53% (active)
Cc1nc(Nc2ccccc2F)c2nnn(Cc3ccccc3Cl)c2n1	4.88% (inactive)
CCOc1cc(/C=N/NC(=O)c2ccc(CSc3nncn3C)cc2)ccc1OCC(=O)N1CCOCC1	-20% (inactive)
O=C(CN1CCOc2ccccc21)N1CCC(Cc2ccccc2)CC1	25.3% (inactive)
COc1ccc(C(=O)COC(=O)c2nn(C)c(=O)c3ccccc23)c(OC)c1	3.83% (inactive)
Cc1nn(-c2ccccc2)c2sc(C(=O)N(Cc3ccco3)C(C)C(=O)NC(C)(C)C)cc12 (stereo not given)	50.9% (active)
COc1ccc(C2CC(c3cccs3)=NN2C(=O)CCC(=O)O)cc1OC (stereo not given)	17.5% (inactive)
CCc1nnc(NC(=O)CCC(=O)N2CCN(c3cc(C)ccc3C)CC2)s1	13.7% (inactive)
N#Cc1ccc(Oc2ccc(C(F)(F)F)cc2NC(=O)c2ccc(F)cc2)cc1	9.08% (inactive)
CC(Oc1ccc(Br)cc1)C(=O)NC1CCCCCC1 (stereo not given)	0.219% (inactive)
COc1cccc(-c2sc3ccc(OC)cc3c2-c2ccc(OCCN3CCCCC3)cc2)c1	96.8% (active)
COc1ccc(-c2ccc(Nc3ccc(S(=O)(=O)N4CCCC4)cc3)nn2)cc1OC	57.4% (active)
Cc1ccc(C)c(N2CCN(C(=O)CCCn3c(=O)c4cccn4c4cccnc43)CC2)c1	1.5% (inactive)
C=CC[C@@H](Cc1ccc(F)cc1)C(=O)OC[C@H]1CCCN1C(=O)[C@H](CC=C)CC(=O)N(CCO)Cc1ccccc1	38.8% (inactive)
C[C@@]12C(=O)N(c3cccc(Br)c3)C(=O)N1[C@H](c1ccc(Cl)cc1)[C@@H]1C(=O)N(C3CCCCC3)C(=O)[C@@H]12	49.2% (inactive)

SMILES	inhibition
O=c1c([N+](=O)[O-])cccn1Cc1ccc(F)cc1Cl	10.4% (inactive)
Cc1ccc(C)c(N2CCN(C(=O)CCc3nc(-c4cccc(C(F)(F)F)c4)no3)CC2)c1	-17.8% (inactive)
O=C(NCc1nnc(SCC(=O)N2CCCCCC2)o1)c1ccc(F)cc1	10.6% (inactive)
CCN(Cc1ccccc1)S(=O)(=O)c1cc2c3c(c1)CCN3C(=O)CC2	-8.54% (inactive)
O=[N+]([O-])c1ccccc1/C=C/CN1CCC(O)CC1	-3.09% (inactive)
COc1ccc2c(c1)C(=C(C#N)C#N)C(=O)N2CCc1ccccc1	8.08% (inactive)
COc1cc(C#Cc2ccc3cc(CCCO)oc(=O)c3c2)cc(OC)c1	38.9% (inactive)
CCn1nc(C)c(CNC(=O)C2CCC(=O)N(Cc3cccc(F)c3)C2)c1C (stereo not given)	28.2% (inactive)
CC(C)C1C2=C(CC(C)(C)CC2=O)ON1c1ccccc1 (stereo not given)	16.1% (inactive)
CC(C)Cc1ccc(C(C)C(=N)N)cc1 (stereo not given)	-18.4% (inactive)
O=C(Nc1ccc(OC(F)(F)F)cc1)c1ccc2c(c1)no[n+]2[O-]	19% (inactive)
COc1cccc(CNC(=O)c2nnn(CC(=O)Nc3cc(C)ccc3C)c2N)c1	5.26% (inactive)
CCN(CCCNC(=O)CCn1c(=O)[nH]c2ccsc2c1=O)c1ccccc1	0.795% (inactive)
OC(CN=c1sc2ccccc2n1CC(O)COc1ccccc1)COc1ccccc1 (stereo not given)	33.4% (inactive)
CCN(CC)c1ccc(C(=O)c2cnc(/N=C/N(C)C)s2)cc1	-23.2% (inactive)
CC(=O)c1c(C)[nH]c(C(=O)OCC(=O)NCCC(C)C)c1C	17.9% (inactive)
O=C(Nc1cc(Cl)ccc1N1CCOCC1)c1ccc(N2CCCC2=O)cc1	12.9% (inactive)
C#CCOCCOCCOCCNc1nc(N2CCN(C(=O)CCCCCCCCCCNC(=O)Cn3cc(CCCCCN)nn3)CC2)nc(N2CCN(C(=O)CCCCCCCCCCNC(=O)[C@H](CO)n3cc(CCCSC)nn3)CC2)n1	11.3% (inactive)
CCN(CC)C(=O)c1nc[nH]c1C(=O)N(C)Cc1ccccc1	-2.16% (inactive)
Cc1c(C(=O)NCCN2CCOCC2)sc2nc(-c3ccc(F)cc3)cn12	7.76% (inactive)
Cc1ccc2occ(/C=N/NC(=O)c3ccccc3C)c(=O)c2c1	68.7% (active)
CN(C(=O)c1c(Cl)cnn1C)C12CC3CC(CC(C3)C1)C2	4.45% (inactive)
Cc1c(C(=O)N/N=C/c2ccccc2)[nH]c2c([N+](=O)[O-])cccc12	60% (active)

SMILES	inhibition
O=C(COC(=O)c1ccccc1Cl)NC1CCCCCCC1	4.18% (inactive)
CCCCCNC(=O)c1cccnc1SCC(=O)Nc1ccccc1OC	1.51% (inactive)
O=C(NC1(C(F)(F)F)NC(=O)N(Cc2cccnc2)C1=O)c1ccccc1Cl (stereo not given)	1.79% (inactive)
c1ccc2c(c1)C(=NC1CCCCC1)NC2=NC1CCCCC1	94.3% (active)
CCN(CC)c1ccc(/C=N/Nc2nc(C)cc(C)n2)c(O)c1	72.9% (active)
CCC1(C)NC(=O)N(CC(=O)N2CCN(c3cccc(Cl)c3)CC2)C1=O (stereo not given)	13.3% (inactive)
O=C(Nc1ccc(-c2csc(Nc3cccc(C(F)(F)F)c3)n2)cc1)c1cccc(C(F)(F)F)c1	69.4% (active)
Cc1nc(NC(=O)c2cccc(Cl)c2)sc1-c1csc(Nc2cccc(Cl)c2)n1	-2.75% (inactive)
CC(=O)c1c(C)[nH]c(C(=O)OCC(=O)Nc2c(C)n(C)n(-c3ccccc3)c2=O)c1C	11.3% (inactive)
Cc1cccc(C(=O)OC(C)CN2CCN(C)CC2)c1 (stereo not given)	15.4% (inactive)
Nc1cccc(-c2cc(-c3ccccc3)nc(-c3cccc(N)c3)n2)c1	65% (active)
Cn1ccsc1=NC(=O)c1cc(S(=O)(=O)N2CCOCC2)ccc1Cl	28% (inactive)
Cc1cccc(-c2nc3ccc(C(=O)NCCN4CCN(C)CC4)cc3nc2-c2cccc(C)c2)c1	93.2% (active)
CCOc1ccccc1Nc1ccc2nonc2c1[N+](=O)[O-]	9.13% (inactive)
COCCN1C(=O)N(c2ccc(Cl)cc2)C(=O)C1CC(=O)Nc1cc(OC)cc(OC)c1 (stereo not given)	22.4% (inactive)
Cc1c(NC(=O)C(C)OC(=O)c2ccccc2O)c(=O)n(-c2ccccc2)n1C (stereo not given)	13.1% (inactive)
O=C(C1CC(=O)N(C2CCCC2)C1)N1CCN(c2cccc(C(F)(F)F)c2)CC1 (stereo not given)	4.03% (inactive)
CC(=O)Nc1ccc(S(=O)(=O)Nc2ccc(N3CCCCC3)cc2)cc1	55% (active)
COc1ccc(CNC(=O)c2cc3c(=O)n4ccccc4nc3n(CC3CCCO3)c2=N)cc1 (stereo not given)	22.4% (inactive)
Cc1ccc(C)c(-n2nnnc2SCC(=O)c2c(N)n(C)c(=O)n(C)c2=O)c1	24.7% (inactive)
CC1(c2ccccc2)NC(=O)N(CC(=O)N2CC(=O)Nc3ccccc32)C1=O (stereo not given)	-7.07% (inactive)
